Bioassay records as filed in PubChem BioAssay.
D1 ag: Allosteric Agonists of the Human D1 Dopamine Receptor: qHTS | HEK293 T-REx D1 cells, calcium flux, agonist mode | activation, % at 2 µM | AID 504660, 2011 | D(1A) dopamine receptor (Homo sapiens), P21728 | hit rate 1% among 360,000; in the data active = activation above about 30%; note: 0% is about no effect
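Tetracycline-induced HEK293 TREx D1 cells, force-coupled to calcium signalling, were dye-loaded with a no-wash calcium kit. Compound was pin-added after a 10 s baseline. Fluorescence was read kinetically at 1 cycle/s for 180 s, with calcium rises flagged as agonism.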
D1 antag: Antagonist of Human D 1 Dopamine Receptor: qHTS | D(1A) dopamine receptor (Homo sapiens), P21728 | HEK293 TREx D1 cells, calcium flux, dopamine EC80; active compounds read low | activity change, negative = inhibition, % at 10 µM | hit rate 3.2% among 360,000; in the data active = activity change below about -30%; note: % is set by controls: 0 for no effect and ±100 for the full control effect
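Tetracycline-induced HEK293 T-REx cells with force-coupled D1 receptor were loaded with a no-wash calcium dye. Compound was added after a 10 s baseline and read kinetically for 180 s; EC80 dopamine was then added and calcium flux followed another 180 s.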
TRHR agonist-1: qHTS for Small Molecule Agonists and Allosteric Enhancers of Human TRH Receptor: Primary Screen for Agonists; Thyrotropin-releasing hormone receptor (Homo sapiens), P34981; TRHR cells, calcium flux fluo-8, FDSS agonist mode; activation, % at 2 µM; hit rate 0.18% among 360,000; in the data active = activation above about 30%; note: 0% is about no effect
Target sequence (P34981 whole entry, looked up): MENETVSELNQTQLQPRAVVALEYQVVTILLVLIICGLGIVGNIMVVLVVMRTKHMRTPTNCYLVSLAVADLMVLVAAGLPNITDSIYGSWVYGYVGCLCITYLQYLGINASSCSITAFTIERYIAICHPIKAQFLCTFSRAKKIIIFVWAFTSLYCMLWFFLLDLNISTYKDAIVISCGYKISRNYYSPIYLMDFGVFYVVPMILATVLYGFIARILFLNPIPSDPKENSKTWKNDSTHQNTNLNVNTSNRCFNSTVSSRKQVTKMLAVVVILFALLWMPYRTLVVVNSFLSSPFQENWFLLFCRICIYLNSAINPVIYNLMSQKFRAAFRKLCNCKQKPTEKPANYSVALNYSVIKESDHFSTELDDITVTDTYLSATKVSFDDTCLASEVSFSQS
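TRHR-expressing cells loaded with fluo-8 calcium dye; 23 nL library compound pin-transferred, kinetic FDSS fluorescence (Ex 480/Em 530) recorded about 180 s for agonist-induced calcium release, before a 10 nM TRH EC20 addition for potentiator mode.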
D1 PAM: Potentiators of Human D1 Dopamine Receptor: qHTS. D(1A) dopamine receptor (Homo sapiens), P21728. HEK293 TREx D1 cells, calcium flux, dopamine EC20 potentiation. potentiation, % at 10 µM. hit rate 0.036% among 360,000; in the data active = potentiation above about 30%; note: 0% is about no effect
TRHR enhancer-1: qHTS for Small Molecule Agonists and Allosteric Enhancers of Human TRH Receptor: Primary Screen for Enhancers. Thyrotropin-releasing hormone receptor (Homo sapiens), P34981. TRHR cells, fluo-8 calcium fluorescence, EC20 TRH enhancement. enhancement, % at 2 µM. hit rate 0.66% among 360,000. AID 493056, 2011; in the data active = enhancement above about 30%; note: 0% is about no effect
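Enhancer read-out: after compound pinning and an initial kinetic agonist-mode read, an EC20 of TRH (10 nM final) was injected and fluo-8 calcium signal (Ex 480/Em 530) followed at 1 s/cycle for 100 cycles in TRHR-expressing cells.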
TRHR enhancer-2: qHTS for Small Molecule Agonists and Allosteric Enhancers of Human TRH Receptor: Confirmation Screen for Enhancers. shares compounds with TRHR enhancer-1. TRH receptor cell assay, enhancer confirmation qHTS. activity change, negative = inhibition, % at 46.1 µM. 970 tested, under 10 active. AID 493076, 2011;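 note: compound effect scored on response to added TRH at EC20 of 10 nM; 0% is about no effect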
TRHR agonist-2: qHTS for Small Molecule Agonists and Allosteric Enhancers of Human TRH Receptor: Confirmation Screen for Agonists; shares compounds with TRHR enhancer-1; TRHR-expressing cells, agonist activation read-out; Potency, µM (series often up to 46.1 µM), for the others: top-dose activation, actives largely listed as activators; hit rate 8% among 970; AID 493078, 2011; note: potency is the fitted concentration of half-maximal effect; 0% is about no effect; nearly all actives have a fitted effect of over 75% in size
The depositor's hits bear a star. This is a sample that favours compounds with a hit; in the whole collection about 4.7% have one here. Unless noted, calls come from the whole dose curve; as a rule, active = well fitted curve in the direction sought with a large enough effect; inconclusive = small, poorly fitted or top-dose-only effect, or another doubt; inactive = no such curve, though single readings can be large; an effect the other way counts as inactive or inconclusive.

Screening CCc1ccc(NC(=S)N2CCN(C)CC2)cc1 returned D1 ag 3, D1 antag 7, TRHR agonist-1 1, D1 PAM 5, TRHR enhancer-1 58*, TRHR enhancer-2 4 and TRHR agonist-2 -1%.
Screening CCOC(=O)c1ccc(S(=O)(=O)N2CCN(c3ccccn3)CC2)cc1 returned D1 ag 8, D1 antag -12, TRHR agonist-1 0, D1 PAM -5 and TRHR enhancer-1 4.
`CCOc1cccc(NC(=O)C2CC(=O)NC(=Nc3ccccc3)S2)c1` (stereo not given) gave D1 ag 3, D1 antag -9, TRHR agonist-1 0, D1 PAM 2, TRHR enhancer-1 84*, TRHR enhancer-2 0 and TRHR agonist-2 2%.
Screening COc1ccc(NC(=O)CN(C)C(=O)c2cccc3ccccc23)cc1 returned D1 ag 2, D1 antag -6, TRHR agonist-1 0, D1 PAM -2 and TRHR enhancer-1 0.
`Cc1c(Cc2ccccc2)c(=O)oc2c(O)c(O)ccc12` gave D1 ag 0, D1 antag 3, TRHR agonist-1 0, D1 PAM 4, TRHR enhancer-1 41*, TRHR enhancer-2 -8 and TRHR agonist-2 2%.
Screening COc1ccc(-c2cc(C(F)F)nc(-n3nc(C)cc3C)n2)cc1 returned D1 ag 6, D1 antag -60*, TRHR agonist-1 -1, D1 PAM -14, TRHR enhancer-1 53*, TRHR enhancer-2 -9 and TRHR agonist-2 2%.
Cc1[nH]nc2c1C1(C(=O)Nc3ccc([N+](=O)[O-])cc31)C(C#N)=C(N)O2 (stereo not given) was read as D1 ag -1, TRHR agonist-1 1, D1 PAM -2, TRHR enhancer-1 116*, TRHR enhancer-2 3 and TRHR agonist-2 4%.
For COc1cc(CNCc2ccccn2)ccc1OCC(=O)NC1CCCCC1 the results were D1 ag 0, D1 antag 3, TRHR agonist-1 -1, D1 PAM 0, TRHR enhancer-1 45*, TRHR enhancer-2 1 and TRHR agonist-2 -1%.
CCOC(=O)C1CCCN(C(=O)c2ccc3c(c2)N(Cc2cccc(Cl)c2)C(=O)c2ccccc2S3(=O)=O)C1 (stereo not given) was read as D1 ag 1, D1 antag 3, TRHR agonist-1 0, D1 PAM 0 and TRHR enhancer-1 -4.
Screening O=C(O)c1cccc(S(=O)(=O)N2CCN(S(=O)(=O)c3ccc4c(c3)OCCO4)CC2)c1 returned D1 ag 0, D1 antag -11, TRHR agonist-1 2, D1 PAM 14 and TRHR enhancer-1 6.
CCCn1c(=N)n(CC(O)COc2ccc(C)cc2)c2ccccc21 (stereo not given) was read as D1 ag 11, D1 antag 10, TRHR agonist-1 0, D1 PAM 1 and TRHR enhancer-1 -2.
For CCC(NC(=O)Nc1cc(Cl)ccc1OC)c1c(-n2cccc2)sc2c1CCN(C)C2 (stereo not given) the results were D1 ag 6, D1 antag -2, TRHR agonist-1 1, D1 PAM -1 and TRHR enhancer-1 0.
`CCc1noc(C)c1C(=O)N(CC(C)C)c1c(N)n(Cc2ccccc2)c(=O)[nH]c1=O` gave D1 ag 2, D1 antag -6, TRHR agonist-1 1, D1 PAM -1 and TRHR enhancer-1 11.
COc1cc(/C=C2\SC(=S)N(C(Cc3ccccc3)C(=O)O)C2=O)ccc1O (stereo not given) was read as D1 ag 47*, D1 antag -9, TRHR agonist-1 34*, D1 PAM 3, TRHR enhancer-1 4, TRHR enhancer-2 0 and TRHR agonist-2 inconclusive.
For CC(=O)Oc1ccc2nc(/C=C/c3ccccc3)oc(=O)c2c1 the results were D1 ag 3, D1 antag -13, TRHR agonist-1 0, D1 PAM -9 and TRHR enhancer-1 3.
For Nc1c(C(=O)C2CC2)sc2nc(-c3ccccc3)cc(C(F)(F)F)c12 the results were D1 ag 66*, D1 antag 21, TRHR agonist-1 43*, D1 PAM -3, TRHR enhancer-1 10, TRHR enhancer-2 9 and TRHR agonist-2 8.2µM*.
Screening O=C(NCC1CCCO1)c1ccc2c(=O)n(CCc3ccccc3)c(=O)[nH]c2c1 (stereo not given) returned D1 ag 6, D1 antag -3, TRHR agonist-1 2, D1 PAM -6, TRHR enhancer-1 46*, TRHR enhancer-2 0 and TRHR agonist-2 2%.
Screening CCOC(=O)CN1N=C(c2ccc(Cl)cc2)CCC1=O returned D1 ag 1, D1 antag -30, TRHR agonist-1 0, D1 PAM -3, TRHR enhancer-1 41*, TRHR enhancer-2 -2 and TRHR agonist-2 2%.
For CCOc1ccc(CN(C(=O)/C=C/c2ccco2)C2CCS(=O)(=O)C2)cc1 (stereo not given) the results were D1 ag 0, D1 antag 4, TRHR agonist-1 41*, D1 PAM -1, TRHR enhancer-1 -8, TRHR enhancer-2 1 and TRHR agonist-2 1%.
For COc1ccc(-c2nc(CN3CCC(C(=O)NCc4ccc(F)cc4)CC3)c(C)o2)cc1OC the results were D1 ag 0, D1 antag -1, TRHR agonist-1 0, D1 PAM -3 and TRHR enhancer-1 0.
Screening O=C(COc1ccc2c(c1)OCO2)Nc1ccccc1F returned D1 ag 0, TRHR agonist-1 0, D1 PAM -2 and TRHR enhancer-1 2.
O=C(N/N=C/c1coc2ccccc2c1=O)c1cccc([N+](=O)[O-])c1 was read as D1 ag 1, D1 antag -1, TRHR agonist-1 0, D1 PAM -8, TRHR enhancer-1 61*, TRHR enhancer-2 inconclusive and TRHR agonist-2 3%.
`Cn1c(=O)c2sccc2n2c(CCCC(=O)NCc3cccnc3)nnc12` gave D1 ag 4, D1 antag 1, TRHR agonist-1 0, D1 PAM -2, TRHR enhancer-1 42*, TRHR enhancer-2 -7 and TRHR agonist-2 -1%.
